Rows were chosen to be rich in hits. Some 2.4% of all compounds tested hit in one or more screens of this group.
A549 tox-1: kills or reduces viability of A549 cells in Nrf2 counter-screen; A549 ARE-Fluc cells, CellTiter-Fluor viability, 18-24 h; AID 504648; 0.16% of 390,000 active; Potency, µM (doses to about 46 µM), actives largely listed as inhibitors
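A549 ARE_Fluc cells in 5% FBS OPTI-MEM were exposed to compounds in concentration-response for 18-24 h at 37 deg C. Viability was read by CellTiter-Fluor fluorescence (Ex 405/Em 525) after 30 min, before the luciferase read.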
Nrf2 inh: blocks Nrf2 signaling | A549 ARE-Fluc reporter, luciferase luminescence, 18-24 h | Potency, µM (highest dose often 46 µM), usual class: inhibitors | 2.1% of 360,000 active | AID 504444; also: nearly all actives have a fitted effect of over 60% in size
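Concentration-response testing used A549 ARE_Fluc cells at 5000 cells/well. Following an 18-24 h compound incubation, viability was read by fluorescence (Ex 405/Em 525) and luciferase output by luminescence.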
Epigenetic reg: epigenetic control regulation, reporter derepression | murine LDR cells, GFP reporter derepression, 30 h | Potency, µM (top dose mostly 53.9 µM), usual class: activators | 0.2% of 280,000 active | AID 1865; also: nearly all actives have a fitted effect of over 60% in size
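Readout is the number of GFP-expressing murine LDR cells, counted by cytometry following washing. Cells were treated with compound for 30 h at 37 C; the stably integrated CMV-GFP locus is normally silent.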
Nrf2 activator: activates Nrf2 signaling; 0.31% of 410,000 active; AID 624171; AREc32 ARE-luciferase reporter (MCF7-derived line), luminescence, 24 h; Potency, µM (highest dose often 46.1 µM), hits mostly activators; also: nearly all actives have a fitted effect of over 65% in size
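Quantitative high-throughput format: AREc32 reporter cells, 1000 per well, received compound by pin transfer and were incubated 24 hr at 37 deg C, 5% CO2, before Steady-Glo luminescence detection.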
PINK1 expr mod: modulators of PINK1 expression; PINK1 immunofluorescence, high-content cytometry, 24 h; Potency, µM (series often up to 76.6 µM), hits mostly activators; 0.2% of 410,000 active; AID 624263; active = well fitted activation curve with a large enough effect; inconclusive = small, poorly fitted or top-dose-only effect; cell line not stated here; also: nearly all actives have a fitted effect of over 65% in size
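Compound titrations (5 concentrations, 24 h) on a stable cell line; DMSO and CCCP controls. Endpoint: fixed-cell PINK1 immunofluorescence with mitochondrial, cell and nuclear markers, scanned by microplate cytometer.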
FLuc enzyme inh: counter-screen for Nrf2 inhibitors: firefly luciferase enzyme inhibition; shares compounds with Nrf2 inh; purified firefly luciferase, luminescence inhibition; Potency, µM (series often up to 57.5 µM), usual class: inhibitors; 4% of 1,400 active; AID 720522; also: nearly all actives have a fitted effect of over 65% in size
Target sequence (P08659 whole entry, looked up): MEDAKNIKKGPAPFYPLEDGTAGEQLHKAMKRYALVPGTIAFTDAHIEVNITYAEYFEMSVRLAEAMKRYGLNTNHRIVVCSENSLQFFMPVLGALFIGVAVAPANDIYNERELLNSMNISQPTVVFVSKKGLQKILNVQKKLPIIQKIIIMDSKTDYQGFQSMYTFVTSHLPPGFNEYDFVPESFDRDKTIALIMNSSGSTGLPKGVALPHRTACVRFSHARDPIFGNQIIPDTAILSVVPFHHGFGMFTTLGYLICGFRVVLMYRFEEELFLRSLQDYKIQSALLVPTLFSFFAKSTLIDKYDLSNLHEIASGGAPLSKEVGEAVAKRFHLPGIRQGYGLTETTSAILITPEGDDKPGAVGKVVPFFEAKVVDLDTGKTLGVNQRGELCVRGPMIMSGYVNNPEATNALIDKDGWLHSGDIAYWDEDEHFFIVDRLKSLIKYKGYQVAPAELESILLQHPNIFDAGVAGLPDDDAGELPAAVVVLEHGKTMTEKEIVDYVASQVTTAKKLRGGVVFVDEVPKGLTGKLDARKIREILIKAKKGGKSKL
A549 tox-2: A549 cytotoxicity, Nrf2 inhibitor counterscreen; shares compounds with Nrf2 inh; A549 ARE-Fluc cells, cytotoxicity counterscreen; Potency, µM (series often up to 46.1 µM), hits mostly inhibitors; 2% of 1,400 active;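 also: cells exposed to compounds for 18 to 24 hours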
ARE-Fluc inh: Nrf2 inhibition confirmed, A549 ARE-luciferase; shares compounds with Nrf2 inh; A549 ARE-firefly luciferase reporter, luminescence; Potency, µM (titrated, usually from 46.1 µM), actives largely listed as inhibitors; 74% of 1,400 active; also: nearly all actives have a fitted effect of over 65% in size
Each line names hits and unclear results; the compound was inactive in the other large screens (follow-up assays come after a bar, where shown). Unless noted, calls follow the shape of the dose curve; as a rule, active = well fitted curve in the direction sought with a large enough effect; inconclusive = small, poorly fitted or top-dose-only effect, or another doubt; inactive = no such curve, though single readings can be large; an effect the other way counts as inactive or inconclusive.

CCOC(=O)c1c(-c2ccc(C)o2)csc1NC(=O)CN1CCCCC1	PINK1 expr mod inconclusive
Cc1ccccc1C(=O)N1CCc2cc(-c3nc(NC(=O)Cc4ccc5c(c4)OCO5)sc3C)ccc21	Nrf2 inh 4.6µM | FLuc enzyme inh inactive | A549 tox-2 inactive | ARE-Fluc inh 5.8µM
Cc1ccc(S(=O)(=O)n2nc(OC(=O)c3ccccc3C)cc2N)cc1	Nrf2 inh 5.8µM (no result: Epigenetic reg) | FLuc enzyme inh inactive | A549 tox-2 inactive | ARE-Fluc inh 2.3µM
COc1cc(CN2CCc3nnc(C(NS(C)(=O)=O)C(C)C)n3CC2)ccc1F (configuration not stated)	none (no result: A549 tox-1, Nrf2 inh, Epigenetic reg, Nrf2 activator)
Cc1cc(Cl)c(S(=O)(=O)N2CCN(c3ccc(F)cc3)CC2)cc1OCC(=O)NC1CCCCC1	Nrf2 inh 0.29µM | FLuc enzyme inh inactive | A549 tox-2 inactive | ARE-Fluc inh 0.73µM
Cc1[nH]n(-c2ccccc2)c(=O)c1C=Nc1cccc(F)c1	none
COc1ccc(N2CCN(c3ncnc4c3[nH]c3ccccc34)CC2)cc1	Nrf2 inh 5.8µM | FLuc enzyme inh inactive | A549 tox-2 inactive | ARE-Fluc inh 2.91µM
Oc1ccc(CCNc2ncnc3ccc(Cl)cc23)cc1	Nrf2 inh 7.31µM (no result: Epigenetic reg) | FLuc enzyme inh inactive | A549 tox-2 inactive | ARE-Fluc inh 7.31µM
Cc1ccc(C(=O)CSC2=C(C#N)C(c3ccco3)C3=C(CCCC3=O)N2)cc1 (configuration not stated)	A549 tox-1 inconclusive, Nrf2 inh inconclusive
C(=C1c2ccccc2-c2ccccc21)c1ccncc1	Nrf2 inh inconclusive (no result: Epigenetic reg)
CN1/C(=C/c2cc[n+](C)c3ccccc23)C=Cc2ccccc21	A549 tox-1 21µM, Nrf2 inh 1.2µM, PINK1 expr mod inconclusive | FLuc enzyme inh inconclusive | A549 tox-2 inconclusive | ARE-Fluc inh 6.5µM
CCCN1CCN(CCCNC(=O)c2ccc3c(c2)sc2nc(-c4ccc(C)cc4)cn23)CC1	none
CN1/C(=C\C(=O)C[n+]2cccc(Br)c2)C(C)(C)c2ccccc21	Nrf2 inh 3.26µM | FLuc enzyme inh inactive | A549 tox-2 inactive | ARE-Fluc inh 4.11µM
O=C(N/N=C/c1ccccc1)c1ccco1	Nrf2 inh inconclusive
O=C(c1cnc(N2CCN(c3ccccn3)CC2)c2ccccc12)N1CCN(c2cccc(Cl)c2)CC1	Nrf2 inh 5.8µM | FLuc enzyme inh inactive | A549 tox-2 inactive | ARE-Fluc inh 8.2µM
Cc1cccc(N2CCN(C(=O)CCNS(=O)(=O)c3ccc4c(c3)CCC(=O)N4)CC2)c1C	Nrf2 inh 5.8µM (no result: A549 tox-1) | FLuc enzyme inh inactive | A549 tox-2 inactive | ARE-Fluc inh inconclusive
O=S(=O)(c1ccccc1)N1CCC(O)(CSc2ccc(F)cc2)CC1	A549 tox-1 inconclusive, Nrf2 inh 4.1µM | FLuc enzyme inh inactive | A549 tox-2 inactive | ARE-Fluc inh 6.5µM
COc1ccc(N2C(=O)[C@@H]3C[C@H]2CN3Cc2cccn2-c2ccc(Cl)cn2)c(C)c1	none (no result: A549 tox-1, Nrf2 inh, Epigenetic reg, Nrf2 activator)
Cn1c(N)c(N=Cc2ccccc2)c(=O)n(C)c1=O	none (no result: Epigenetic reg)
CCn1c(=O)c2c(nc3n2CCCN3Cc2ccccc2)n(C)c1=O	none (no result: Epigenetic reg)
COc1ccccc1CNS(=O)(=O)c1ccc(-c2cc(C)no2)cc1	none (no result: Epigenetic reg)
COc1cc(NS(=O)(=O)c2ccc(-c3cc(C)no3)cc2)cc(OC)c1	Nrf2 inh 6.51µM | FLuc enzyme inh inactive | A549 tox-2 inactive | ARE-Fluc inh 16.4µM
COc1ccccc1OCc1nnc(SCC(=O)Nc2ccc(C)cc2)n1C	none
COc1cc(C2CC(=O)c3c([nH]c(C(=O)OCC4CCCCC4)c3C)C2)cc(OC)c1OC (configuration not stated)	Nrf2 inh 2.3µM | FLuc enzyme inh inactive | A549 tox-2 inactive | ARE-Fluc inh 4.6µM
Cc1ccc(CNC(=O)c2ccc3nc4[nH]c5ccccc5c4nc3c2)cc1	none (no result: A549 tox-1, Nrf2 inh, Nrf2 activator, PINK1 expr mod)
Cc1ccc(NC(=O)c2sc3ccccc3c2Cl)cc1	Nrf2 inh inconclusive
COc1ccc(Cl)cc1NS(=O)(=O)c1c(C)nc2scc(C)n2c1=O	none
Nc1cc(S(=O)(=O)Nc2ccccc2Cl)ccc1N1CCCCC1	Nrf2 inh 7.3µM (no result: Epigenetic reg) | FLuc enzyme inh 9.5µM | A549 tox-2 inactive | ARE-Fluc inh 15µM
Nc1nc(Cl)cc(N2CCC(c3cc(-c4ccc(Cl)cc4)n[nH]3)CC2)n1	A549 tox-1 inconclusive, Nrf2 inh 8.2µM | FLuc enzyme inh inactive | A549 tox-2 inactive | ARE-Fluc inh 18µM
CCCCNc1cc(C(=O)O)cc(S(N)(=O)=O)c1Oc1ccccc1	Nrf2 inh 5.8µM | FLuc enzyme inh inactive | A549 tox-2 inactive | ARE-Fluc inh 6.5µM
CC1(C)Oc2cc3c(cc2O1)OC(C)(C)O3	none (no result: A549 tox-1, Nrf2 inh, Nrf2 activator, PINK1 expr mod)
Cc1nc([N+](=O)[O-])c(Sc2nc3ccccc3[nH]2)n1Cc1ccccc1	Nrf2 inh inconclusive, Nrf2 activator inconclusive
CN1/C(=C\C(=O)C[n+]2ccc(C(=O)c3ccccc3)cc2)C(C)(C)c2ccccc21	Nrf2 inh 5.17µM | FLuc enzyme inh inactive | A549 tox-2 inactive | ARE-Fluc inh 5.17µM
O=S(=O)(NC1CCc2ccccc21)c1ccc(S(=O)(=O)N2CCCC2)cc1 (configuration not stated)	Nrf2 inh 4.1µM (no result: PINK1 expr mod) | FLuc enzyme inh inactive | A549 tox-2 inactive | ARE-Fluc inh inconclusive
CC(=O)Nc1ccccc1-c1nc(CNC(=O)c2cc(C)ccc2C)c(C)o1	none (no result: A549 tox-1, Nrf2 inh, Epigenetic reg, Nrf2 activator)
CCc1ccc(-n2cc(-c3ccc(F)cc3)[n+]3c2SCCC3)cc1	Nrf2 inh inconclusive
Cc1ccc(Cn2c(C)c3cnn(CC(=O)N4CCN(c5cc(C)ccc5C)CC4)c(=O)c3c2C)cc1	Nrf2 inh 8.2µM | FLuc enzyme inh inactive | A549 tox-2 inactive | ARE-Fluc inh 6.5µM
O=C(Nc1cccc(Cl)c1)c1ccc(S(=O)(=O)NCC2CCCO2)cc1 (configuration not stated)	Nrf2 inh 4.6µM (no result: Epigenetic reg) | FLuc enzyme inh inactive | A549 tox-2 inactive | ARE-Fluc inh 13µM
COc1nnc(-c2ccc(N3CCCCC3)c(NC(=O)c3ccccc3Cl)c2)c2ccccc12	Nrf2 inh 6.5µM, PINK1 expr mod inconclusive | FLuc enzyme inh inactive | A549 tox-2 inactive | ARE-Fluc inh 6.5µM
NC(=O)c1ccccc1OCC(=O)N1CCC(Cc2ccccc2)CC1	Nrf2 inh 5.17µM (no result: Epigenetic reg) | FLuc enzyme inh inactive | A549 tox-2 inactive | ARE-Fluc inh 8.2µM

Screening results from PubChem BioAssay.
